Measured values published in PubChem BioAssay (NCATS).
Records with an inconclusive call do not appear. Active and inactive are the calls of the source. The call rests on the fitted dose curve; in most records, active means well fitted cell-killing curve with a large enough effect; inconclusive means small, poorly fitted or top-dose-only effect; inactive means no such curve, though single readings can be large or run the other way.

assay: qHTS of pediatric cancer cell lines to identify multiple opportunities for drug repurposing: Primary screen for MG 63 (6-TG R) cells (AID 1347105); settings: MG 63 (6-TG R) viability, CellTiter-Glo, 48 h; series mostly up to 46 µM; activity change, negative = cytotoxic: at the top concentration; further: nearly all actives have a fitted effect of over 50% in size
From the text: Drug repurposing or repositioning has been offered as a strategy for drug development in oncology programs. This approach has special potential for childhood cancers and other rare or orphan diseases, where the expected return on new drug development has been a disincentive to pharmaceuticals. […] In this project we exploit the poly-pharmacology of drugs to discover new indications via phenotypic screening of a panel of 19 well-characterized cell lines derived from solid tumors seen in children and adolescents. The goal is to identify approved drugs with previously unrecognized anticancer properties that has the potential to reveal new mechanisms and biological processes involved in carcinogenesis or drug resistance. We employed a titration-based paradigm (quantitative high-throughput screening or qHTS), where all compounds were tested at multiple concentrations for their effect on cell viability. Concentration-response curves (CRCs) were derived directly from the primary screen, and both potency and efficacy values were used to identify compounds with robust bioactivity profiles. We screened the NIH Chemical Genomics Center (NCGC) Pharmaceutical Collection (NPC) and Mechanism Interrogation Plate (MIPE) small molecule collections of approved and investigational compounds against these cell lines; and measured metabolically active cells after 48 hours of compound treatment as a proxy for cell viability. […] Assay Submitter: Nathalia J. Martinez, National Center for Advancing Translational Sciences, National Institutes of Health, Rockville, MD, USA; email: natalia.martinez@nih.gov Shen, M et al. Quantitative high-throughput phenotypic screening of pediatric cancer cell lines identifies multiple opportunities for drug repurposing. Oncotarget 2017 Dec 19;9(4):4758-4772. PMID 29435139.
The cells were obtained from University of North Carolina (UNC), Pediatric Preclinical Testing Program (PPT), and Coriell Institute (CI). qHTS cell viability assay: Cells were assayed in growth media at a density of 500-1,000 cells/well. Five microliters of cells were dispensed into 1,536-well, white, solid-bottom, TC-treated plates (Greiner Bio One) using a multidrop dispenser and incubated at 37 degrees C, 5% CO2, under a humidified atmosphere for 5 hours. Twenty-three nanoliters of compounds and controls (neutral control DMSO or positive control bortezomib at final concentration of 2.3 µM) were subsequently transferred by Kalypsys pintool. For primary screens, the MIPE collection was tested at 11-point dilutions (final concentrations range from 0.78 nM to 46 µM) and the NPC collection at 8-point dilutions (final concentrations range from 0.59 nM to 46 µM). Compounds tested in follow-up screens were assayed at 11-point dilutions. Cells were incubated for 48 hours, followed by addition of 3 µL of CellTiter-Glo (Promega). After a 15 min incubation at room temperature, samples were analyzed for luminescence intensity using a ViewLux High-throughput CCD imager equipped with clear filters.
On the % scale 0 is the no-effect control and ±100 the full control effect; potency means the concentration at half of the fitted maximal effect.

Compound | Potency | activity change, negative = cytotoxic
OC[C@@H](O)[C@H](O)[C@H](O)[C@@H](O)CO | inactive | –
O=C(O)c1cc(-c2ccccc2)nc2ccccc12 | – | -8.08% (inactive)
C[N+](C)(C)CC(=O)O | – | -13.1% (inactive)
Cc1ccc(Nc2cc(-c3cccc(N4C(=O)c5ccccc5C4=O)c3)ncn2)cc1NS(C)(=O)=O | – | -9.19% (inactive)
CS(=O)(=O)N(Cc1ccco1)CC(O)Cn1c2ccccc2c2ccccc21 (stereo not given) | – | -29.6% (inactive)
Cc1ccc(C(=O)Nc2cccc(C(F)(F)F)c2)cc1Nc1nc(-c2cccnc2)nc2c1cnn2C | 18.7 µM (active) | –
CCCCCN(C)CCC(O)(P(=O)(O)O)P(=O)(O)O | – | -11.2% (inactive)
CC(=O)Nc1ccc([C@H](C)C(=O)Nc2ncc(C(C)C)s2)cc1 | 1.87 µM (active) | –
COc1ccc(C2Sc3ccccc3N(CCN(C)C)C(=O)C2OC(C)=O)cc1 (stereo not given) | – | -1.9% (inactive)
Nc1ncnc2c1ncn2[C@@H]1O[C@@H](CO)[C@H](O)[C@H]1O | – | 10.3% (inactive)
C[C@]12CC[C@@H]3c4ccc(O)cc4C[C@@H](CCCCCCCCCS(=O)CCCC(F)(F)C(F)(F)F)[C@H]3[C@H]1CC[C@H]2O (stereo not given in full) | – | -1.71% (inactive)
Clc1ccc(C(c2ccc(Cl)cc2)n2cc[n+](CC(OCc3ccc(Cl)cc3Cl)c3ccc(Cl)cc3Cl)c2)cc1 (stereo not given) | 23.5 µM (active) | –
N[C@@]1(C(=O)O)CS(=O)(=O)[C@H]2[C@H](C(=O)O)[C@H]21 | – | -9.57% (inactive)
CC(C)n1cnc2c(NCCCCCCNC(=O)OC(C)(C)C)nc(NCCO)nc21 | – | -11.1% (inactive)
COc1ccc(-n2c(C)c([N+](=O)[O-])c3ccc(O)cc32)cc1 | – | -0.507% (inactive)
COC1CCC(N(C(=O)C2CCC(C)CC2)c2cc(C3=CCCCC3)sc2C(=O)O)CC1 (stereo not given) | – | 25.6% (inactive)
O=c1c(-c2ccc(O)cc2)coc2cc(O[C@@H]3O[C@H](CO)[C@H](O)[C@H](O)[C@H]3O)ccc12 | – | 7.77% (inactive)
CC(C)(Cc1ccc2ccccc2c1)NC[C@@H](O)COc1cccc(Cl)c1C#N | – | -23.7% (inactive)
Nc1ncnc2ccccc12 | – | -10.5% (inactive)
CO[C@H]1C=CO[C@@]2(C)Oc3c(C)c(O)c4c(O)c(c5c(c4c3C2=O)NC2(CCN(CC(C)C)CC2)N=5)=NC(=O)C(C)=CC=C[C@H](C)[C@H](O)[C@@H](C)[C@@H](O)[C@@H](C)[C@H](OC(C)=O)[C@H]1C | – | -14% (inactive)

Compound | Potency | activity change, negative = cytotoxic
CS(=O)c1ccc(-c2nc(-c3ccc(F)cc3)c(-c3ccncc3)[nH]2)cc1 (stereo not given) | – | 0.979% [at 92.7 µM] (inactive)
COc1ccc(-c2cc(=O)c3c(O)cc(O)cc3o2)cc1O | – | -5.43% (inactive)
O=c1cc(-c2ccc(O)cc2)oc2cc(O)cc(O)c12 | 18.7 µM (active) | –
CCC(=O)O[C@]1(C(=O)CO)CC[C@H]2[C@@H]3CCC4=CC(=O)CC[C@]4(C)[C@@H]3CC[C@@]21C | – | -6.56% (inactive)
O=C(CCc1ccc(O)cc1)c1c(O)cc(O)cc1O[C@@H]1O[C@H](CO)[C@H](O)[C@H](O)[C@H]1O | – | -22.4% (inactive)
Cc1c(NC(=O)c2ccc(C(C)(C)C)cc2)cccc1-c1cn(C)c(=O)c(Nc2ccc(C(=O)N3CCOCC3)cc2)n1 | – | -22.7% (inactive)
O=C(N[C@@H](c1ccccc1)[C@@H]1CCCCN1)c1cccc(C(F)(F)F)c1Cl | – | -8.41% (inactive)
CO[C@@H](C(=O)N1Cc2[nH]nc(NC(=O)c3ccc(N4CCN(C)CC4)cc3)c2C1)c1ccccc1 | 1.48 µM (active) | –
O=c1cc(-c2ccccc2)oc2cc(O)cc(O)c12 | – | 4.48% (inactive)
O=C(O)C=Cc1ccc(O)c(O)c1 | – | -5.96% (inactive)
CC[C@]1(O)C[C@@H]2CN(CCc3c([nH]c4ccccc34)[C@@](C(=O)OC)(c3cc4c(cc3OC)N(C=O)[C@@H]3C45CCN4CC=C[C@](CC)([C@H]45)[C@@H](OC(C)=O)[C@]3(O)C(=O)OC)C2)C1 (stereo not given in full) | – | -10.4% (inactive)
CC(C)C(C)C=CC(C)C1CCC2C3=CC=C4CC(O)CCC4(C)C3CCC21C (stereo not given) | – | 3.58% (inactive)
Nc1nc(F)nc2c1ncn2[C@@H]1O[C@H](COP(=O)(O)O)[C@@H](O)[C@H]1O | 0.469 µM (active) | –
O=C(O)Cc1cccc2ccccc12 | inactive | –
C[N+]1(C)[C@@H]2CC(OC(=O)[C@H](CO)c3ccccc3)C[C@H]1[C@H]1O[C@@H]12 (stereo not given in full) | – | -14.6% (inactive)
O=C1NC(=O)C(=Cc2cccc(C(F)(F)F)c2)S1 | – | -27.1% (inactive)
Cc1cccc(C)c1OCC(C)N (stereo not given) | – | -19.8% (inactive)
COc1cc(N2CCC(N3CCN(C)CC3)CC2)ccc1Nc1ncnc(Nc2ccccc2S(=O)(=O)C(C)C)n1 | – | -75.1% (inactive)
COc1cc2ncnc(-n3nc(-c4ccccn4)nc3N)c2cc1OC | – | -15.4% (inactive)
O=C(NC1CCOCC1)c1ccc(-c2cc(-c3cn[nH]c3-c3ccccn3)ccn2)cc1 | – | 25.6% (inactive)
